# Data reported in ChEMBL document CHEMBL1961873, “Compounds: GSK PKIS; Assays: Nanosyn kinase panel” (2012).
# Values joined by “and” are separate entries in the source; they are usually repeats but may differ in a detail not shown here. Equal entries are not always repeated.
# Key:
# [1] = target: T1, Ephrin type-B receptor 2 (Homo sapiens) (UniProt P29323); settings: at 1 µM
# T1 sequence (whole entry): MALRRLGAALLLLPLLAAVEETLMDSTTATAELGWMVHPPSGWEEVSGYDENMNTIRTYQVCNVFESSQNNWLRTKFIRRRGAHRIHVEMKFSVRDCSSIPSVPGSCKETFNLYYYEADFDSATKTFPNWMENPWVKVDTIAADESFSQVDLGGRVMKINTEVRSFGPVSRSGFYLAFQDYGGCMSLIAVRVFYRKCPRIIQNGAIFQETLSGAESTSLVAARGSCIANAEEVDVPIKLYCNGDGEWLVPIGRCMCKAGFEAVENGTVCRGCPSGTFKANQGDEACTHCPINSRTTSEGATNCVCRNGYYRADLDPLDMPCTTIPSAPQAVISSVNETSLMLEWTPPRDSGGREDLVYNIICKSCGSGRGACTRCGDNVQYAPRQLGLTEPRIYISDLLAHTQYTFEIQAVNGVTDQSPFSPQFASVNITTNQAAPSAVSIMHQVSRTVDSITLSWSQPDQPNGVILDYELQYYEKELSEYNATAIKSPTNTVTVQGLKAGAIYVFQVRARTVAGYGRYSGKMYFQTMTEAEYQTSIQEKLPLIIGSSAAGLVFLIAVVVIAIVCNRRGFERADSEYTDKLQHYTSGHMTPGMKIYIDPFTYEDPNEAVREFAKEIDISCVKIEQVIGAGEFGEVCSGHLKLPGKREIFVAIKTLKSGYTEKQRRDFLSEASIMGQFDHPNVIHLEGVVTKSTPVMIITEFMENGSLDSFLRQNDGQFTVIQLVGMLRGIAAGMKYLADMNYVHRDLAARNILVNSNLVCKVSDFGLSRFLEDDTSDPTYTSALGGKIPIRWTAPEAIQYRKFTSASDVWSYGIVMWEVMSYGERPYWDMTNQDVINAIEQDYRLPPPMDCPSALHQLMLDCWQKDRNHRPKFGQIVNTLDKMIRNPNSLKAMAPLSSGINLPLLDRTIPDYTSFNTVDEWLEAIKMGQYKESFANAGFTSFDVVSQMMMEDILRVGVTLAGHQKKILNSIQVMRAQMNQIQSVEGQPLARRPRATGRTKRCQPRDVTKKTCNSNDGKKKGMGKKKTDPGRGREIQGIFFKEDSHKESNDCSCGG
# [2] = target: T2, Ephrin type-B receptor 3 (Homo sapiens) (UniProt P54753); settings: at 0.1 µM
# T2 sequence (whole entry): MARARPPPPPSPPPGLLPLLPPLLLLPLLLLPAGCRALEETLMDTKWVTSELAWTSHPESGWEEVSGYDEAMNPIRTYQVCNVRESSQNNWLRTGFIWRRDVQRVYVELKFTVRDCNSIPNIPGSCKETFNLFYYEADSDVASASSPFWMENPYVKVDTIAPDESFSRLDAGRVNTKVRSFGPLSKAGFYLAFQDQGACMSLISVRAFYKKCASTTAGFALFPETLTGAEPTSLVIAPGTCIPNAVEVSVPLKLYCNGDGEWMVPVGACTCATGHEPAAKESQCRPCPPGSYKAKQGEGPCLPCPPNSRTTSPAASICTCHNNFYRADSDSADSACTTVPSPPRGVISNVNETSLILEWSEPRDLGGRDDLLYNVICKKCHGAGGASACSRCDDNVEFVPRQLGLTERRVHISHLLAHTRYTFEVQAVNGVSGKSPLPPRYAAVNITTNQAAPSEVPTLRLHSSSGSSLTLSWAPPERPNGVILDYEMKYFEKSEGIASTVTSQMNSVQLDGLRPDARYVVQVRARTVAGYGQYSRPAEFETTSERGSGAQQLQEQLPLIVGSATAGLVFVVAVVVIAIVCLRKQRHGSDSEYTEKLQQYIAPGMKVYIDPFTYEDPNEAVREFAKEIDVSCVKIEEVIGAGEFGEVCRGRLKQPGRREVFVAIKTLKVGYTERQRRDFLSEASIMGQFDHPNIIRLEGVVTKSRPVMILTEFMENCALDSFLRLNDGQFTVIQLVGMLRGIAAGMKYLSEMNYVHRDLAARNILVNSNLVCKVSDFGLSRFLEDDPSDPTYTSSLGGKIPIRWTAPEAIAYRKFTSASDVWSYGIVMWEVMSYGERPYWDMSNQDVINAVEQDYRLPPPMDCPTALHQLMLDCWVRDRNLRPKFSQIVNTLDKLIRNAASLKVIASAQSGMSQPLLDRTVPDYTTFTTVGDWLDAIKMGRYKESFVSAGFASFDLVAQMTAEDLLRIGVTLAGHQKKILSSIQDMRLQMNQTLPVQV
# [3] = target: T2, Ephrin type-B receptor 3 (Homo sapiens); settings: at 1 µM
# [4] = target: T3, Ephrin type-B receptor 4 (Homo sapiens) (UniProt P54760); settings: at 0.1 µM
# T3 sequence (whole entry): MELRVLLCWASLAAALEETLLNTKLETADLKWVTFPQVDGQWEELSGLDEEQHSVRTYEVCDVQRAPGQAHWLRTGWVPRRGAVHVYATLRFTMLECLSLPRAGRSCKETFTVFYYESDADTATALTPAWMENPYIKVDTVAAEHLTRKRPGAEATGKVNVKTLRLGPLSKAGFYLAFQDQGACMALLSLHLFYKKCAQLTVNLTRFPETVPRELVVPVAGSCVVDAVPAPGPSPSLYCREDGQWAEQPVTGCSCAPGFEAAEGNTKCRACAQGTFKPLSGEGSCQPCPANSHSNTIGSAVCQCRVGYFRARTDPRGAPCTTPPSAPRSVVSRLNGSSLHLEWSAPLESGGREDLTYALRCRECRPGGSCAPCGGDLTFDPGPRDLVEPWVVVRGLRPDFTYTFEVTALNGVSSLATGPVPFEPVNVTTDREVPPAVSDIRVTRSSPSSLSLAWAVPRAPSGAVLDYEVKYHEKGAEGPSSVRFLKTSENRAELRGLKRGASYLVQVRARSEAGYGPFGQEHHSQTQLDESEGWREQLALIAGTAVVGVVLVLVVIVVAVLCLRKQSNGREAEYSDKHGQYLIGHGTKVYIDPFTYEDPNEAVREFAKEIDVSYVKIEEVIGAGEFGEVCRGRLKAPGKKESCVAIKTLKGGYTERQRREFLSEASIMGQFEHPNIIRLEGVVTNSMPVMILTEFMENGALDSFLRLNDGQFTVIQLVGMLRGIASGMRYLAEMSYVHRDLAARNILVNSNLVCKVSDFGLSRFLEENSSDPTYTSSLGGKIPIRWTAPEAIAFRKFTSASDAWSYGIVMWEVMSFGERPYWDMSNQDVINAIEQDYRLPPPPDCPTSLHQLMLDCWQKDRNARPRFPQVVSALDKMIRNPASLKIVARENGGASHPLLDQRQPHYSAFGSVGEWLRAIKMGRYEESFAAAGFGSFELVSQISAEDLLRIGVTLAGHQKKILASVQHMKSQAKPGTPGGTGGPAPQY
# [5] = target: T3, Ephrin type-B receptor 4 (Homo sapiens); settings: at 1 µM
# [6] = target: Receptor tyrosine-protein kinase erbB-2 (Homo sapiens) (UniProt P04626); settings: at 0.1 µM
# Chain of Receptor tyrosine-protein kinase erbB-2 (Homo sapiens) (P04626 whole entry): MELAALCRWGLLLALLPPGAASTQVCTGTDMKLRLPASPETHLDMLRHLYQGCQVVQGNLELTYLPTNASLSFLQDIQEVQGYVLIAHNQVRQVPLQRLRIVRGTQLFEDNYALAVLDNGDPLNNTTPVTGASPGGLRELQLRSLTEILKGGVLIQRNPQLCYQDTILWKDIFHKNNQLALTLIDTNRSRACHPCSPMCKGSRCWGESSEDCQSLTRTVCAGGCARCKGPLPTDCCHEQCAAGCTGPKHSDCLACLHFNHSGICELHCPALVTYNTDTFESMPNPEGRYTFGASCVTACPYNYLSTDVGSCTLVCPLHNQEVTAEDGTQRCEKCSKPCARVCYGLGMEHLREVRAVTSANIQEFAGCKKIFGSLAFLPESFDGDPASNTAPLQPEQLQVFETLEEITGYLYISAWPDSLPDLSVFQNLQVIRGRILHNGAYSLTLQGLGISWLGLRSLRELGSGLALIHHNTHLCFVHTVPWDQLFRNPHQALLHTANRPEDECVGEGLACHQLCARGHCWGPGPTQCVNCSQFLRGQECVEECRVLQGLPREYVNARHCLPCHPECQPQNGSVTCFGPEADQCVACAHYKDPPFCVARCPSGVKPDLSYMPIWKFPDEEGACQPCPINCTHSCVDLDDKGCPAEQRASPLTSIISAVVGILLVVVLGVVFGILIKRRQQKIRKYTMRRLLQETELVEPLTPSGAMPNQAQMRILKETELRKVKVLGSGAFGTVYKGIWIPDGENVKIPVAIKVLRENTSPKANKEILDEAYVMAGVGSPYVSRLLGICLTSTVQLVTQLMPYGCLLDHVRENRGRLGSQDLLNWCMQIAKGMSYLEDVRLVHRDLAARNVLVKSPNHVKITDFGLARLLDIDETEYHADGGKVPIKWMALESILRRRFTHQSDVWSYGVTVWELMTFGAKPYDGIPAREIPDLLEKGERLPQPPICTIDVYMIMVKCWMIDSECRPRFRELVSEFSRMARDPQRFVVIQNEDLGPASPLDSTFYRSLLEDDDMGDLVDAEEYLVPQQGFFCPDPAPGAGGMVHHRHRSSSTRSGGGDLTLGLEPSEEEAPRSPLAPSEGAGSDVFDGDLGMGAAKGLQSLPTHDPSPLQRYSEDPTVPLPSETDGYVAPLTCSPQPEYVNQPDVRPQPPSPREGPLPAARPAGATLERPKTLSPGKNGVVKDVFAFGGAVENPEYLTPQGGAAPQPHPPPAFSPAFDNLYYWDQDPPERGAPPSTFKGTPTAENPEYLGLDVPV
# [7] = target: Receptor tyrosine-protein kinase erbB-2 (Homo sapiens) (UniProt P04626); settings: at 1 µM
# [8] = target: Receptor tyrosine-protein kinase erbB-4 (Homo sapiens) (UniProt Q15303); settings: at 0.1 µM
# Chain of Receptor tyrosine-protein kinase erbB-4 (Homo sapiens) (Q15303 whole entry): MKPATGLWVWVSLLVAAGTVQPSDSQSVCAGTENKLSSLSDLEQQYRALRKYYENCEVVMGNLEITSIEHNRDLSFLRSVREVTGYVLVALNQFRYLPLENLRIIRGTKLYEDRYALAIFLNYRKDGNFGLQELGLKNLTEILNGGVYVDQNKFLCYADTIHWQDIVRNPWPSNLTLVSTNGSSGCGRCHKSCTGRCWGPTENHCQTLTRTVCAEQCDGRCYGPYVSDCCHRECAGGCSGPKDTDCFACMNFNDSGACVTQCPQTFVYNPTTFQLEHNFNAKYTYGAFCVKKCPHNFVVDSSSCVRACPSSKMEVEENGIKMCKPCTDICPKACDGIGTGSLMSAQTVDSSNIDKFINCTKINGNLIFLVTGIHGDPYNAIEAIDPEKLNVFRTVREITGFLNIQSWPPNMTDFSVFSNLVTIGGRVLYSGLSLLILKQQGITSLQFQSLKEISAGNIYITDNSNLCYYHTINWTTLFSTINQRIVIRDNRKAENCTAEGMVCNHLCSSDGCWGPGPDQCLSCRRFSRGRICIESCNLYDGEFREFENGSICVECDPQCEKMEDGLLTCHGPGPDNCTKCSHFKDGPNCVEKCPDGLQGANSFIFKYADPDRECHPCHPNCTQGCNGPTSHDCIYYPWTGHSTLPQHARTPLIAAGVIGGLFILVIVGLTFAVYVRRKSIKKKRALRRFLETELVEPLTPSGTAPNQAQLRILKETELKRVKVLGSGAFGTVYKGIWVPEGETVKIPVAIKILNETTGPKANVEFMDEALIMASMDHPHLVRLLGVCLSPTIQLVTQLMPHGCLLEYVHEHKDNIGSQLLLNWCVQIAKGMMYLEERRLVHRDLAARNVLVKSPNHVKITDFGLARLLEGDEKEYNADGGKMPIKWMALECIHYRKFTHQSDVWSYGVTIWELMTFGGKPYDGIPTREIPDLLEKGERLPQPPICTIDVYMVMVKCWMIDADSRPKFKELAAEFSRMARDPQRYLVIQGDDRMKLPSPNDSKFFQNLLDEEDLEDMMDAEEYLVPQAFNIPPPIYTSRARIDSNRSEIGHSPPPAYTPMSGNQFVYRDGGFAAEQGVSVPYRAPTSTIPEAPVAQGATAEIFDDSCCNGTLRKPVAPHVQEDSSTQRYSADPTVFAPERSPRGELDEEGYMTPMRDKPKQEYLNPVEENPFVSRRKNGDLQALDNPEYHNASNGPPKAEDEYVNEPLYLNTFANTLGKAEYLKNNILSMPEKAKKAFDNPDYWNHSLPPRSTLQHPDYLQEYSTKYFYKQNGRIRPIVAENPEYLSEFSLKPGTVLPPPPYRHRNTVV
# [9] = target: Receptor tyrosine-protein kinase erbB-4 (Homo sapiens) (UniProt Q15303); settings: at 1 µM
# [10] = target: Tyrosine-protein kinase Fer (Homo sapiens) (UniProt P16591); settings: at 0.1 µM;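 also: reported figures are averaged percent inhibition of FER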
# Chain of Tyrosine-protein kinase Fer (Homo sapiens) (P16591 whole entry, looked up): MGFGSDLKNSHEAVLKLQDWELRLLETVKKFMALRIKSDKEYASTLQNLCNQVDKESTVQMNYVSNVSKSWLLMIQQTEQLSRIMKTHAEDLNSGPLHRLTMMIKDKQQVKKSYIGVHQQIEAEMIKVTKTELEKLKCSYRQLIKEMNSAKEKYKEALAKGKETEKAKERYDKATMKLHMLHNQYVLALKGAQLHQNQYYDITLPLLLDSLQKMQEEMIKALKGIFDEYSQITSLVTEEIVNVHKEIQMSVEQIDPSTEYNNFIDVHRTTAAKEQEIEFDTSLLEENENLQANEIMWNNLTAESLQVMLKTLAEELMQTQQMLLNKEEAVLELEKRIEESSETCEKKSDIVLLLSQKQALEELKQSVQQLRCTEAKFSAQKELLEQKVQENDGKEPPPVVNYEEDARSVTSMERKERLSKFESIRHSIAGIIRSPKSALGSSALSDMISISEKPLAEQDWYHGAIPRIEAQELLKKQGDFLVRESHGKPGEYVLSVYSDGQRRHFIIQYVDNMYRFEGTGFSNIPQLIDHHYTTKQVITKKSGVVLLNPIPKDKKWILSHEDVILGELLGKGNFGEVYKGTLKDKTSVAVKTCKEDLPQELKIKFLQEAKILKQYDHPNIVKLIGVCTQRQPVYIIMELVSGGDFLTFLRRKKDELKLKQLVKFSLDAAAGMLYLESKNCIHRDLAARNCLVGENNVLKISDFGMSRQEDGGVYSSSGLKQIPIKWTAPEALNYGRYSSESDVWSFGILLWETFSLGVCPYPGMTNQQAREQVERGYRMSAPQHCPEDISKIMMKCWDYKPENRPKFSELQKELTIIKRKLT
Structure (SMILES),inhibition [1],inhibition [2],inhibition [3],inhibition [4],inhibition [5],inhibition [6],inhibition [7],inhibition [8],inhibition [9],inhibition [10]
CS(=O)(=O)CCNCc1ccoc1-c1ccc2ncnc(Nc3ccc(OCc4ccccc4)cc3)c2c1,7.96%,3.15%,2.98%,0.88%,1.51%,3.25%,50.9%,32.3%,79.9%,-0.1%
N#Cc1ccc2c(-c3ccnc(NC4CC4)n3)c(-c3ccc(F)cc3)nn2c1,24.5%,5.62%,4.39%,-0.62%,2.45%,1.97%,5%,5.5%,13.4%,-2.41%
COc1cc(Nc2ncc(-c3ccccc3)o2)cc(OC)c1,11.5%,3.34%,3.15%,1.28%,4.64%,2.1%,3.72%,9.38%,14.6%,0.58%
N#Cc1cccc(Nc2ncc(-c3ccccc3)o2)c1,0.63%,3.66%,1.53%,0.33%,0.44%,2.68%,4.17%,6.42%,9.11%,1.76%
Cc1cc(O)cc(C)c1/C=C/c1cncc(C(N)=O)c1,56.7%,5.06%,9.99%,9.23%,46.1%,5.08%,-0.51%,12.7%,14.4%,2%
CCn1c(-c2nonc2N)nc2cncc(C(=O)NCCNC)c21,7.7%,3.02%,3.19%,-0.07%,0.78%,5.03%,3.74%,10.7%,12.2%,4.13%
CC1(C)CC(n2cnc(-c3ccc(F)cc3)c2-c2ccnc(N)n2)CC(C)(C)N1,4.85%,3.09%,1.51%,0.27%,0.62%,-1.2%,-3.03%,0.19%,3.58%,3.41%
CCOc1ccc2c(-c3ccnc(Nc4cc(OC)cc(C(F)(F)F)c4)n3)cnn2n1,8.72%,2.9%,1.21%,2.17%,1.74%,2.32%,2.46%,4.82%,4.44%,2.36%
COc1cccc(-n2ncc3c(N/N=C/c4ccc(C(=O)NCCN(C)C)cc4)ncnc32)c1,46.4%,5.98%,7.32%,6.37%,30.5%,0.77%,10.5%,23.2%,49.9%,3.03%
NS(=O)(=O)c1ccc(N/N=C2\C(=O)Nc3ccc(C(=O)NCc4ccncc4)cc32)cc1,11.1%,3.93%,2.6%,1.83%,4.17%,2.22%,6.09%,6.54%,7.07%,2.36%
COc1cc2c(cc1Nc1nc(Nc3cccc(F)c3C(N)=O)c3cc[nH]c3n1)N(C(=O)CN1CCN(C(C)C)CC1)CC2,3.39%,1.98%,0.18%,1.3%,2.98%,2.36%,3.48%,16.9%,59.7%,8%
c1ccc(-c2n[nH]cc2-c2ccnc(-c3ccc(OCCn4ccnc4)cc3)c2)nc1,0.77%,1.4%,-0.01%,0.04%,-0.88%,0.33%,-1.51%,-1.46%,3.39%,1.51%
O=C(O[C@H]1CN[C@H](C#Cc2cc3ncnc(Nc4ccc(OCc5cccc(F)c5)c(Cl)c4)c3s2)C1)N1CCOCC1,6.81%,5.55%,5.83%,0.52%,1.52%,6.98%,52.8%,82.2%,85.3%,5.92%
COc1ccc(-c2nn3ncccc3c2-c2ccnc(Nc3ccc(F)c(F)c3)n2)cc1,18.6%,4.77%,3.59%,1.49%,7.6%,4.95%,5.88%,27.1%,71.3%,4.09%
CS(=O)(=O)CCNCc1ccc(-c2ccc3ncnc(Nc4ccc(OCc5ccccc5)cc4)c3c2)o1,7.66%,5.28%,5.08%,3.4%,3%,15.1%,73%,84.6%,96.6%,1.45%
Nc1ncnc2occ(-c3ccc(NC(=O)Nc4cc(C(F)(F)F)ccc4F)cc3)c12,80.2% and 81.5%,26.4% and 1.64%,63.5% and 51.1%,30.6% and 20.3%,84.8% and 72.7%,0.55% and 1.68%,-4.37% and 6.37%,5.76% and -0.4%,4.08% and 3.51%,6.66% and 0.72%
